# Source: PubChem BioAssay
# HSF1 inh – HSF1 inhibition; NIH3T3-HGL HSE-luciferase, MG132-induced, luminescence 8 h; active compounds read low; activity change, negative = inhibition, % at 7.5 µM (by protocol); 300,000 tested, 0.77% active;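 active means more than half of replicate wells show activity change below -50%, luminescence cut by over half; inconclusive means some wells, but at most half, below -50%; inactive means no replicate well below -50%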;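 further: luciferase reports HSF-1 transcriptional activity via heat shock element; 0% = median of DMSO wells and -100% = zero luminescence signal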
# esBAF inh – inhibitors of esBAF chromatin remodeling in mouse ES cells | AID 602393 | 350,000 tested, 2% active | reporter increase, % at 12.5 µM | Bmi1-luciferase knock-in reporter, 24 h; 100% = twice the neutral-well signal; in the data active means activation above about 40%; inconclusive means no clear call, values can overlap the other calls;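 further: 0% = median of the plate's neutral control wells and 100% = double that signal; a rise in the Bmi1 reporter signal indicates esBAF inhibition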
# SMARCA2 act – SMARCA2 function activation, primary screen; MG213 cells, MMTV-luciferase reporter, dexamethasone, overnight; activation, % at 9.1 µM; 370,000 tested, 1% active; in the data active means activation above about 7.8%;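 further: 0% = vehicle wells and 100% = reference activator wells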
# Wnt act – Wnt/beta-catenin pathway activation; Wnt/beta-catenin reporter cell assay, activator, plate reader; activation, % at 9.35 µM; 300,000 tested, 1.2% active; AID 743398; in the data active means activation above about 30%, passing the limit was not always enough; inconclusive means no clear call, values can overlap the other calls;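 further: 0% = neutral control wells and 100% = positive control wells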
# HSF1 activator – increases HSF-1 driven luciferase reporter signal. NIH3T3-HGL HSF-1 luciferase reporter, MG132, 8 h; 100% = twice DMSO control signal. activation, % at 9 µM. 300,000 tested, 1.7% active. AID 504408;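 active means mean replicate activation of at least 50% with a set share of replicates each reaching 50%; inconclusive means only one of those two conditions met; inactive means mean below 50% and too few replicates reaching it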;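 further: 0% = median of the neutral control wells and 100% = twice that signal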
# MITF TRPM1 HTS – increases MITF-driven TRPM1 promoter luciferase signal | SK-MEL-5 TRPM1-promoter luciferase, 24 h; % of positive control, neutral wells = 0 | AID 588334 | activation, % at 12.5 µM | 300,000 tested, 0.75% active;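 active means mean activation of at least 80% with every replicate also reaching 80%; inconclusive means mean reaches 80% but some replicate falls short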;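 further: 0% = neutral control wells and 100% = parthenolide positive control wells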
# Numbers without * were called inactive; u = inconclusive; x = no result shown; + = active, no number. Shown are actives, neighbours in structure and some others; about 4.3% of the full set was active somewhere.
SMILES,HSF1 inh,esBAF inh,SMARCA2 act,Wnt act,HSF1 activator,MITF TRPM1 HTS
O=C(COc1ccc(Cl)cc1Cl)c1ccc[nH]1,21,u,-1,33*,16,72
Cc1cccc(NC(=O)c2c(O)c3ccccc3[nH]c2=O)c1,11,49*,-2,41*,45,106*
COc1nc(C)ccc1-c1noc(-c2cccs2)n1,21,x,7,-3,62*,x
Fc1ccccc1OCCCCN1CCCCC1,-4,6,1,-1,0,+
C[C@@H]1CN([C@H](C)CO)C(=O)c2cc(C#CC3(O)CCCC3)cnc2O[C@@H]1CN(C)C(=O)C1CCC1,x,-1,x,x,x,x
N#Cc1ccc(-c2ccc3c(c2)[C@H]2[C@H](CCN2C(=O)c2ccccc2F)[C@@H](CO)N3)cc1,x,-8,x,x,x,x
CNC(=S)N/N=C/c1ccccc1Cl,-3,x,0,2,-8,7
CCOc1cc(C(=O)N/N=C/C(Br)=C/c2ccccc2)cc(OCC)c1OCC,95,x,1,x,87*,-35
CSc1c(C#N)c(N)nc2sc(C(=O)c3ccccc3)c(N)c12,81,x,2,15,116*,x
CCOc1cc(CNc2ccc3c(c2)OCCO3)cc(Br)c1OCC,-82*,-36,-4,x,-85,-48
O=C(C[C@H]1C[C@H]2c3cc(NC(=O)C4CCOCC4)ccc3O[C@H]2[C@@H](CO)O1)NCc1ccccn1,x,-1,x,x,x,x
CSc1nc(-c2ccco2)nn1C(=O)c1ccco1,0,6,-2,0,3,x
C[C@H](CO)N1C[C@H](C)[C@H](CN(C)Cc2cncnc2)Oc2cc(C#CC3CCCC3)ccc2S1(=O)=O,x,-2,x,x,x,x
Cc1ccccc1S(=O)(=O)N[C@@H]1CC[C@@H](CCn2cc(-c3ccccc3)nn2)O[C@@H]1CO,x,9,x,x,x,x
CCOC(=O)c1oc2c(c1C)/C(=N/O)CCC2,-1,39,-2,57*,12,70
CC(C)(C)c1cc(-c2csc(Nc3ccccc3)[n+]2Cc2ccc(C(=O)O)cc2)cc(C(C)(C)C)c1O,-3,0,x,x,10,-15
COCC(=O)Nc1ccc2c(c1)C(=O)N(C)C[C@H](OC)[C@H](C)CN(Cc1cccc(F)c1)[C@@H](C)CO2,x,-6,x,x,x,x
O=C(Cc1ccccc1)Nc1ccc(N2CCCCC2)cc1,-8,20,5,59*,-7,62
O=C(O)C[C@@H]1C[C@H]2c3cc(NC(=O)Cc4ccncc4)ccc3O[C@H]2[C@H](CO)O1,x,1,x,x,x,x
O=C(NCC[C@H]1CC[C@H](NC(=O)C2CC2)[C@@H](CO)O1)Nc1ccc(C(F)(F)F)cc1,x,-1,x,x,x,x
CCN(CC)S(=O)(=O)c1ccc(OCCNS(C)(=O)=O)cc1,2,x,-3,0,-10,3
CC(C)(C)N/N=C1\CC(c2ccccc2)Oc2ccccc21 (stereo not given),-2,x,3,4,16,-2
CN1C(=O)c2cc(NS(=O)(=O)CC(F)(F)F)ccc2OC[C@H]2O[C@@H](CC(=O)Nc3cccc(F)c3)CC[C@@H]21,x,1,x,x,x,x
CCOC(=O)c1oc2cccc(OC(C)=O)c2c1C,-1,u,4,x,7,78
COc1ccc2c(c1)c(C(=O)CN1CCCCC1)c(C)n2C,32,x,2,-1,72*,x
SMILES,HSF1 inh,esBAF inh,SMARCA2 act,Wnt act,HSF1 activator,MITF TRPM1 HTS
COc1cccc(C(C[N+](=O)[O-])c2c(C)[nH]n(-c3ccccc3)c2=O)c1 (stereo not given),214,-2,-1,-1,278*,8
C#CCn1cc(/C=N/Nc2nc3ccccc3[nH]2)c2ccccc21,288,x,-11,x,370*,12
O=C(N/N=C/c1ccc([N+](=O)[O-])s1)c1ccncc1,50,-17,x,0,61*,-56
CS(=O)(=O)N1CCc2cc(C(=O)Nc3ccc(Cl)cc3)ccc21,13,63*,-1,8,41,x
O=C(Nc1ccccc1)c1cc(C2CCCCN2S(=O)(=O)c2cccs2)on1 (stereo not given),x,82*,1,28,x,x
CCOC(=O)c1c(C)[nH]c(C)c1C(=O)CSc1nnnn1-c1ccccc1,5,1,-3,3,12,4
C[C@H](CO)N1C[C@H](C)[C@H](CN(C)C(=O)c2ccccc2)OCCCC[C@H](C)Oc2ccc(NC(=O)Nc3ccccc3)cc2C1=O,x,-2,x,x,x,x
Cc1cc(/C=C(/C#N)C(=O)Nc2ccccc2)c(C)n1-c1cccnc1,16,44*,1,x,20,52
O=C(O)[C@@H]1[C@@H](CO)[C@@H]2Cn3c(ccc(-c4ccccc4)c3=O)[C@@H]2N1CCc1ccccc1,x,-1,x,x,x,x
CN1C(=O)c2cc(NC(=O)C3CC3)ccc2OC[C@@H]2O[C@H](CC(=O)NCC3CCCCC3)CC[C@H]21,x,2,x,x,x,x
CC(C)(C)c1ccc(OC(=O)N2CCOCC2)cc1,26,45*,4,1,31,71
Cc1ccccc1S(=O)(=O)N1C[C@H](O)COC[C@H]2O[C@H](CC(=O)N3CCN(C)CC3)CC[C@@H]21,x,2,x,x,x,x
O=C(Nc1ccc(N2CCCC2)cc1)c1cccc(F)c1,3,3,2,22,-5,73
C[C@@H]1CN([C@@H](C)CO)C(=O)Cc2cc(NC(=O)NC3CCCCC3)ccc2O[C@H]1CN(C)S(=O)(=O)c1ccc(F)cc1,x,-1,x,x,x,x
O=C(NC(=S)Nc1ccc2[nH]ncc2c1)c1ccccc1,19,66*,2,x,37,41
CCC(c1ccccc1)c1nc(-c2cccnc2)no1 (stereo not given),-1,7,0,3,1,-5
Cc1cccc(S(=O)(=O)N2CCCCN3[C@H](CO)[C@H](c4ccc(-c5ccncc5)cc4)[C@@H]3C2)c1,x,14,x,x,x,x
CCCCC(=O)Nc1ccc2oc(-c3cccnc3)nc2c1,x,23,1,x,x,39
C[C@H](CO)N1C[C@H](C)[C@H](CN(C)Cc2ccccc2)OCCCC[C@H](C)Oc2ccc(NS(=O)(=O)c3ccc(Cl)cc3)cc2C1=O,x,-1,x,x,x,x
CC(C)Cn1c(N)c(C(=O)COC(=O)c2ccc([N+](=O)[O-])o2)c(=O)n(C)c1=O,53,x,0,1,67*,-36
C[C@@H]1CN([C@H](C)CO)C(=O)c2cc(NC(=O)C3CC3)ccc2O[C@H]1CN(C)S(=O)(=O)c1cccs1,x,-2,x,x,x,x
CS(=O)(=O)N(CC(=O)O)c1ccc(C23CC4CC(CC(C4)C2)C3)cc1,-65*,4,-3,-1,-72,x
C[C@@H]1CN([C@@H](C)CO)C(=O)c2cc(N(C)C)ccc2O[C@@H](C)CCCCO[C@@H]1CN(C)C(=O)Nc1ccc(C(F)(F)F)cc1,x,1,x,x,x,x
Cc1ccn2c(Cc3ccccc3)c(-c3ccc(F)cc3)nc2c1,x,45*,1,12,x,x
CCOc1cc(/C=C2/C(=O)ON=C2C)ccc1OCc1ccccc1,3,x,-5,2,-5,x
Cc1nc2ccc(NC(=O)c3ccco3)cc2s1,-4,x,7,u,18,91*
COc1ccc(N2C(=O)CC(NNc3nc4ccccc4s3)C2=O)cc1 (stereo not given),60,x,-1,0,114*,x
C[C@@H]1CCCCO[C@@H](CN(C)CC2CCCCC2)[C@H](C)CN([C@H](C)CO)C(=O)c2cc(NC(=O)Cc3ccccc3)ccc2O1,x,9,x,x,x,x
